Assay results reported in the supplement of paper PMC6992640.
Structures can show the parent of a compound that is named as a salt. ± gives the standard deviation of the averaged measurements.

Experiments:
Assay in all cases: cell viability (% of vehicle); higher = less cytotoxic
Conditions in all cases: 10 µM; 72 h
HCI01 = tested on: HCI01 (cells of a triple-negative basal-like breast cancer xenograft)
HCI03 = tested on: HCI03 (cells of an ER-positive luminal breast cancer xenograft)
HCI09 = tested on: HCI09 (cells of a triple-negative luminal androgen receptor type breast cancer xenograft)
HCI11 = tested on: HCI11 (cells of an ER-positive luminal breast cancer xenograft)
HCI13 = tested on: HCI13 (cells of an ER-positive luminal breast cancer xenograft)
HCI16 = tested on: HCI16 (cells of a triple-negative basal-like breast cancer xenograft)
UCD52 = tested on: UCD52 (cells of a triple-negative basal-like breast cancer xenograft)
WHIM2 = tested on: WHIM2 (cells of a triple-negative basal-like breast cancer xenograft)
WHIM30 = tested on: WHIM30 (cells of a triple-negative basal-like breast cancer xenograft)
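Further: PDX cells carrying CMV promoter-driven luciferase, viability read as total photon flux per second by IVIS imaging following D-luciferin, vehicle control 0.1% DMSO.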

SMILES | cell viability (HCI01) | cell viability (HCI03) | cell viability (HCI09) | cell viability (HCI11) | cell viability (HCI13) | cell viability (HCI16) | cell viability (UCD52) | cell viability (WHIM2) | cell viability (WHIM30)
CN1CCCC1c1cccnc1.O=C(O)C(O)C(O)C(=O)O.O=C(O)C(O)C(O)C(=O)O (stereo not given) [Nicotine Difartrate] | 115 ± 7.3 | 107 | 126 ± 40 | 114 | 99.2 ± 3.9 | 98.7 | 100 ± 12 | 99.6 ± 9.8 | 121 ± 2.7
COc1ccc(C2CNC(=O)C2)cc1OC1CCCC1 (stereo not given) [Rolipram] | 130 ± 5.1 | 140 | 85.8 ± 11 | 106 | 175 ± 38 | 112 | 102 ± 18 | 101 ± 13 | 123 ± 19
Cl.O=S(=O)(c1cccc2cnccc12)N1CCCNCC1 [Fasudil (HA-1077) HCl] | 81.6 ± 18 | 93.4 | 69.3 ± 9.2 | 76.2 | 79.6 ± 5.5 | 122 | 60.4 ± 9.9 | 87.3 ± 2.9 | 92.1 ± 12
COC(=O)C1C2CC3c4[nH]c5cc(OC)ccc5c4CCN3CC2CC(OC(=O)c2cc(OC)c(OC)c(OC)c2)C1OC (stereo not given) [Reserpine] | 123 ± 29 | 112 | 92.8 ± 4.8 | 89 | 129 ± 10 | 132 | 105 ± 1.3 | 88.36 ± 0.5 | 109 ± 7.1
CC(=O)OC1(C(C)=O)CCC2C3CC(C)C4=CC(=O)CCC4(C)C3CCC21C (stereo not given) [Medroxyprogesterone acetate] | 122 ± 12 | 114 | 98.5 ± 53 | 78.4 | 152 ± 16 | 177 | 95 ± 3.6 | 87.8 ± 5.8 | 184 ± 9.5
COc1ccc(C2CNC(=O)C2)cc1OC1CCCC1 (stereo not drawn) [S- (+)-Rolipram] | 144 ± 9 | 152 | 94.4 ± 32 | 121 | 144 ± 31 | 136 | 99.5 ± 11 | 117.8 ± 0.47 | 134 ± 9.9
COC(=O)C1=COC(OC2OC(CO)C(O)C(O)C2O)C2C(CO)=CCC12 (stereo not given) [Geniposide] | 104 ± 24 | 158 | 104 ± 21 | 98.3 | 95.3 ± 7.7 | 116 | 116 ± 1.3 | 83.6 ± 4.8 | 96.53 ± 0.79
CCn1cc(C(=O)O)c(=O)c2cc(F)c(N3CCNCC3)nc21 [Enoxacin (Penetrex)] | 101 ± 5.7 | 144 | 102 ± 13 | 109 | 104 ± 12 | 91 | 79.6 ± 0.81 | 85.5 ± 12 | 98.8 ± 2.7
CN(C)CCOC(C)(c1ccccc1)c1ccccn1.O=C(O)CCC(=O)O (stereo not given) [Doxylamine Succinate] | 122 ± 18 | 124 | 101 ± 14 | 101 | 90.5 ± 6.7 | 108 | 94.28 ± 0.33 | 97.4 ± 22 | 103.9 ± 0.48
Br.COc1ccc2c3c1O[C@H]1C[C@@H](O)C=C[C@@]31CCN(C)C2 [Galanthamine HBr] | 113 ± 6.7 | 102 | 97.02 ± 0.17 | 93.2 | 80.4 ± 8.2 | 73.8 | 97.8 ± 2.6 | 79.7 ± 12 | 118 ± 24
CS(=O)(=O)c1ccc(C(O)C(CO)NC(=O)C(Cl)Cl)cc1 (stereo not given) [Thiamphenicol] | 109 ± 26 | 104 | 85.8 ± 3.5 | 82.9 | 64.4 ± 4.1 | 103 | 84.7 ± 13 | 107 ± 29 | 122 ± 6.1
CN[C@H](CC(C)C)C(=O)N[C@H]1C(=O)N[C@@H](CC(N)=O)C(=O)N[C@H]2C(=O)N[C@H]3C(=O)N[C@H](C(=O)N[C@H](C(=O)O)c4cc(O)cc(O)c4-c4cc3ccc4O)[C@H](O)c3ccc(c(Cl)c3)Oc3cc2cc(c3O[C@@H]2O[C@H](CO)[C@@H](O)[C@H](O)[C@H]2O[C@H]2C[C@](C)(N)[C@H](O)[C@H](C)O2)Oc2ccc(cc2Cl)[C@H]1O [Vancomycin hydrochloride] | 125 ± 1.7 | 110 | 146 ± 38 | 92.4 | 195 ± 13 | 167 | 122 ± 7.7 | 107 ± 4.2 | 148 ± 22
S=C(NCc1ccc2c(c1)OCO2)N1CCN(c2ncnc3c2oc2ccccc23)CC1 [Amuvatinib (MP-470, HPK 56)] | 107 ± 48 | 120 | 40 ± 18 | 81.7 | 82 ± 9.2 | 84.3 | 73 ± 1.1 | 149 ± 3.3 | 75.2 ± 9.7
CN1CCN(c2c(F)cc3c(=O)c(C(=O)O)cn4c3c2OCN4C)CC1 [Marbofloxacin] | 99.12 ± 0.67 | 99.3 | 69.9 ± 9 | 138 | 129 ± 17 | 114 | 136 ± 18 | 75.5 ± 2.6 | 148 ± 30
CNC(=O)C(NC(=O)C(CC(C)C)C(O)C(=O)NO)C(C)(C)C (stereo not given) [Marimastat] | 138 ± 9.7 | 111 | 78.3 ± 3 | 118 | 72.6 ± 8.9 | 127 | 101 ± 16 | 105 ± 10 | 117 ± 13
CC(=O)OCC[N+](C)(C)C.[Cl-] [Acetylcholine Chloride] | 104 ± 23 | 85.8 | 95.1 ± 7.5 | 87.1 | 101 ± 9.6 | 97.8 | 69.3 ± 1.8 | 96.7 ± 6.8 | 107 ± 21
Cc1cc(=O)n(-c2ccccc2)n1C [Antipyrine] | 110 ± 15 | 131 | 101 ± 10 | 103 | 88.6 ± 1.1 | 95.9 | 98.2 ± 7.5 | 106 ± 30 | 125 ± 11
O=C(O)c1ccccc1 [Benzoic Acid] | 143 ± 20 | 95.6 | 109 ± 25 | 104 | 70.3 ± 10 | 124 | 110 ± 8 | 127 ± 7.8 | 111 ± 15
CCN(CC)C(=O)C(C#N)=Cc1cc(O)c(O)c([N+](=O)[O-])c1 [Entacapone] | 121 ± 8.8 | 159 | 105 ± 2.4 | 80.8 | 98.77 ± 0.41 | 105 | 98.7 ± 14 | 192 ± 14 | 104 ± 7
OCC1OC(c2ccc(Cl)c(Cc3ccc(OC4CCOC4)cc3)c2)C(O)C(O)C1O (stereo not given) | 94.9 ± 15 | 132 | 90.7 ± 14 | 84.1 | 87.5 ± 14 | 113 | 94 ± 1.7 | 112 ± 7 | 114 ± 9.9

SMILES | cell viability (HCI01) | cell viability (HCI03) | cell viability (HCI09) | cell viability (HCI11) | cell viability (HCI13) | cell viability (HCI16) | cell viability (UCD52) | cell viability (WHIM2) | cell viability (WHIM30)
CNC1C(OC2C(OC3C(O)C(O)C(N=C(N)N)C(O)C3N=C(N)N)OC(C)C2(O)C=O)OC(CO)C(O)C1O.CNC1C(OC2C(OC3C(O)C(O)C(N=C(N)N)C(O)C3N=C(N)N)OC(C)C2(O)C=O)OC(CO)C(O)C1O.O=S(=O)(O)O.O=S(=O)(O)O.O=S(=O)(O)O (stereo not given) [Streptomycin sulfate] | 82.6 ± 31 | 97.7 | 84.6 ± 5.9 | 82.9 | 90 ± 1.7 | 103 | 84.1 ± 3.6 | 81.8 ± 12 | 86.6 ± 7.4
CC(=O)NCC1CN(c2ccc(N3CCOCC3)c(F)c2)C(=O)O1 (stereo not given) [Linezolid] | 99.5 ± 2.9 | 108 | 93.8 ± 5.2 | 103 | 98.1 ± 3 | 110 | 81 ± 12 | 80.7 ± 1.3 | 137 ± 14
CC(=O)N(CC(O)CO)c1c(I)c(C(=O)NCC(O)CO)c(I)c(C(=O)NCC(O)CO)c1I (stereo not given) [Iohexol] | 117 ± 33 | 116 | 96.5 ± 2.9 | 83.2 | 133 ± 9.7 | 122 | 101 ± 6.7 | 99.2 ± 2.7 | 95.9 ± 8.9
CC[N+](CC)(CC)CCOc1cccc(OCC[N+](CC)(CC)CC)c1OCC[N+](CC)(CC)CC.[I-].[I-].[I-] [Gallamine Triethiodide] | 107 ± 9.8 | 118 | 94.6 ± 20 | 88.1 | 107 ± 8.3 | 92.6 | 98 ± 6.3 | 118 ± 6.2 | 79.5 ± 6.1
COc1cc2nc(N3CCN(C(=O)C4COc5ccccc5O4)CC3)nc(N)c2cc1OC.CS(=O)(=O)O (stereo not given) [Doxazosin Mesylate] | 116.9 ± 0.43 | 94.7 | 73.2 ± 34 | 83.3 | 103 ± 15 | 123 | 92.4 ± 14 | 62.6 ± 10 | 117 ± 13
CCCC(NC(C)C(=O)N1C(C(=O)O)CC2CCCCC21)C(=O)OCC (stereo not given) [Perindopril] | 110.1 ± 0.73 | 111 | 131 ± 35 | 111 | 134 ± 4.2 | 94.2 | 103 ± 2.7 | 102 ± 5.3 | 101 ± 2.5
CC(=O)C1CCC2C3CCC4=CC(=O)CCC4(C)C3CCC12C (stereo not given) [Progesterone] | 160 ± 12 | 108 | 77.8 ± 41 | 90.6 | 154 ± 6.9 | 113 | 88.9 ± 3.9 | 148 ± 41 | 123 ± 16
CN1CCN(C2=c3ccccc3=Nc3ccc(Cl)cc3N2)CC1 [Clozapine] | 95.4 ± 14 | 130 | 101 ± 11 | 87.2 | 106 ± 1.6 | 123 | 83.6 ± 11 | 85.298 ± 0.078 | 122 ± 15
Nc1[nH]c(=O)ncc1F [Flucytosine] | 106 ± 1.6 | 137 | 94.7 ± 12 | 93.1 | 135 ± 4.5 | 94.7 | 81.4 ± 1.5 | 93.72 ± 0.49 | 82.1 ± 1.3
CC(C)(C)c1cc(C(C)(C)C)c(NC(=O)c2c[nH]c3ccccc3c2=O)cc1O [Ivacaftor (VX-770)] | 41.4 ± 24 | 83.8 | 18.7 ± 3.1 | 139 | 29.5 ± 4.1 | 121 | 97.2 ± 20 | 34.4 ± 0.58 | 200 ± 19
CC(=O)OC1CCC2(C)C(=CCC3C2CCC2(C)C(c4cccnc4)=CCC32)C1 (stereo not given) [Abiraterone acetate] | 96.7 ± 14 | 87.6 | 65.8 ± 28 | 88.7 | 68 ± 12 | 98 | 62.6 ± 1.9 | 95.5 ± 20 | 117 ± 51
Nc1nc(Cl)nc2c1ncn2C1CC(O)C(CO)O1 (stereo not given) [Cladribine] | 95.8 ± 7.4 | 118 | 94.6 ± 26 | 104 | 128 ± 34 | 58.3 | 110 ± 15 | 106 ± 34 | 78.8 ± 8.9
O=C(O)COCCN1CCN(C(c2ccccc2)c2ccc(Cl)cc2)CC1 (stereo not given) [Cetirizine] | 108 ± 5.1 | 95.2 | 97.2 ± 2.1 | 93.5 | 108 ± 2.5 | 74.6 | 92.6 ± 3.8 | 94.8 ± 4.7 | 128 ± 9.9
C=C[C@]1(C)C[C@@H](OC(=O)CSC2C[C@H]3CC[C@@H](C2)N3C)[C@]2(C)[C@H](C)CC[C@]3(CCC(=O)[C@H]32)[C@@H](C)[C@@H]1O (stereo not given in full) [Retapamulin] | 73.5 ± 21 | 113 | 83.2 ± 3.2 | 93.3 | 111 ± 10 | 109 | 81.8 ± 4.8 | 80.3 ± 5.3 | 146 ± 15
CCCCCN(C)CCC(O)(P(=O)([O-])O)P(=O)(O)O.O.[Na+] [Ibandronate sodium] | 113 ± 30 | 93.2 | 107 ± 19 | 101 | 126 ± 20 | 138 | 115 ± 5.5 | 130 ± 14 | 128 ± 22
Nc1ccn([C@@H]2O[C@H](CO)[C@@H](O)C2(F)F)c(=O)n1 [Gemcitabine HCl] | 96.1 ± 22 | 109 | 93 ± 23 | 103 | 89.6 ± 16 | 107 | 133 ± 24 | 75.7 ± 7.1 | 105 ± 14
O=C1OC(C(O)CO)C([O-])=C1O.[Na+] (stereo not given) [Sodium ascorbate] | 94.7 ± 14 | 87 | 90.3 ± 1.3 | 87 | 52 ± 6.5 | 92.3 | 77.3 ± 8.9 | 115 ± 31 | 120 ± 3
CO/C(O)=N/[C@H](C(=O)N1CC2(CC2)C[C@H]1c1ncc(-c2ccc3c(c2)C(F)(F)c2cc(-c4ccc5nc([C@@H]6[C@H]7CC[C@H](C7)N6C(=O)[C@@H](/N=C(\O)OC)C(C)C)[nH]c5c4)ccc2-3)[nH]1)C(C)C [Ledipasvir] | 103 ± 1.7 | 94.4 | 55.6 ± 3.8 | 80.6 | 99 ± 8.5 | 72.3 | 73.6 ± 4.1 | 64.9 ± 9.5 | 104 ± 1.1
Cl.N=C(N)N [Guanidine HCl] | 77.2 ± 10 | 96.3 | 96.5 ± 9.5 | 85.6 | 125 ± 4.1 | 126 | 79.1 ± 8.1 | 97.7 ± 5.6 | 135 ± 2.3
CCN(CCO)CCCC(C)Nc1ccnc2cc(Cl)ccc12.O=S(=O)(O)O (stereo not given) [Hydroxychloroquine Sulfate] | 71.8 ± 4.6 | 96.6 | 72.2 ± 1.6 | 81.8 | 84.4 ± 8.1 | 86.5 | 71.4 ± 3.8 | 70.8 ± 2.9 | 101.7 ± 0.69
